Source: the supplement of paper PMC11732987, “Enantioselective OTUD7B fragment discovery through chemoproteomics screening and high-throughput optimisation” (Communications Chemistry, 2025)

Columns and labels:
Assay in all cases: log2 ratio of Biotin-Ahx-Ub-VS probe labelling (fragment/DMSO); higher = less target engagement (more negative = stronger competition), active = hit call of the paper (q ≤ 0.05, log2 ratio ≤ -1)
Conditions in all cases: compound concentration: 200 uM; treatment time: 3 h
[1] = target: T1, OTUD6B (UniProt Q8N6M0)
T1 sequence (whole entry): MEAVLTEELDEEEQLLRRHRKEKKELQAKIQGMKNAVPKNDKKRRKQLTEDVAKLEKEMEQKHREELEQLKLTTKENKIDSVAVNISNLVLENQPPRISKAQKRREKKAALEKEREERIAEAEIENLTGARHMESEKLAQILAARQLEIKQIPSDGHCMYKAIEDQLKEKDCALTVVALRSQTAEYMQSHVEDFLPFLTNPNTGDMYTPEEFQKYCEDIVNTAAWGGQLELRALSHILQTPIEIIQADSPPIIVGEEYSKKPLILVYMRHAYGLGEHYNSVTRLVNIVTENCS
Outline: (§1)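 Fragment (200 µM) or vehicle was incubated for 3 h with triplicate HEK293T lysate samples of 495 µg, which were then treated with Biotin-Ahx-Ub-VS at 0.5 µM final for 1 h. Labelled DUBs were enriched on NeutrAvidin, digested with LysC and trypsin, and analysed by diaPASEF LC-MS/MS. Values are average log2 fragment/vehicle ratios from an unpaired t-test on global-median-normalised Spectronaut label-free quantities, using proteins with ≥2 unique peptides.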

[2] = target: T2, OTUD7B (UniProt Q6GQQ9)
T2 sequence (whole entry): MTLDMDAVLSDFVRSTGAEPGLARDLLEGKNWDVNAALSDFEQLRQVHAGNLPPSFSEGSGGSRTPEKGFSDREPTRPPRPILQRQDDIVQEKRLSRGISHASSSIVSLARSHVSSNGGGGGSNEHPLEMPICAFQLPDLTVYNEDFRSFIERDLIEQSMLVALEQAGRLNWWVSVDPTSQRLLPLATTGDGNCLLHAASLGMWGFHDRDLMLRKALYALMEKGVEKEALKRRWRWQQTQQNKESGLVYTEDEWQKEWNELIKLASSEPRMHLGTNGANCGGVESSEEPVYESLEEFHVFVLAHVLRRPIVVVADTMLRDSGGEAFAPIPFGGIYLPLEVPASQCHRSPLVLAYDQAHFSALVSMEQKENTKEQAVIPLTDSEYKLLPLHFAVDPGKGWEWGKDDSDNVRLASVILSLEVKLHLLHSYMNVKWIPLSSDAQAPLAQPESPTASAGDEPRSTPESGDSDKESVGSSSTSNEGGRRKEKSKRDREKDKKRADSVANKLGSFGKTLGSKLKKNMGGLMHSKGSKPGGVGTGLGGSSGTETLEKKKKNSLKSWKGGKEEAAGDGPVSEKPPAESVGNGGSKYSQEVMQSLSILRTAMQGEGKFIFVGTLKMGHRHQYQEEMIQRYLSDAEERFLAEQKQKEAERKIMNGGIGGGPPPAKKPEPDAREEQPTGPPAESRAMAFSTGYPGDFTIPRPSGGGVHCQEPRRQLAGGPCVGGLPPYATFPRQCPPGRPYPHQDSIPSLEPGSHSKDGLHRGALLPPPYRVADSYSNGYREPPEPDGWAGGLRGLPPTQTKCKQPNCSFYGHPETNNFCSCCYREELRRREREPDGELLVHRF
Outline: as §1

[3] = target: PRPF8 (UniProt Q6P2Q9)
Outline: as §1

[4] = target: T3, PSMD7 (UniProt P51665)
T3 sequence (whole entry): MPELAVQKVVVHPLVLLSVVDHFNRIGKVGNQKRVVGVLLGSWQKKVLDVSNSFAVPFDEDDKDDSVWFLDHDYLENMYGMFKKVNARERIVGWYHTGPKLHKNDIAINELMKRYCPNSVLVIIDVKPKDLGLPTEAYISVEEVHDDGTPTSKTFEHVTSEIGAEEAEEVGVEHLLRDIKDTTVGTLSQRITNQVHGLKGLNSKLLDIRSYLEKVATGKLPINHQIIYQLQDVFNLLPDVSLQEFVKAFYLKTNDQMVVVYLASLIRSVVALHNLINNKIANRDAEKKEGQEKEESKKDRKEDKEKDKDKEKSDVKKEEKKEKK
Outline: as §1

[5] = target: UCHL1 (UniProt P09936)
Outline: as §1

[6] = target: T4, UCHL3 (UniProt P15374)
T4 sequence (whole entry): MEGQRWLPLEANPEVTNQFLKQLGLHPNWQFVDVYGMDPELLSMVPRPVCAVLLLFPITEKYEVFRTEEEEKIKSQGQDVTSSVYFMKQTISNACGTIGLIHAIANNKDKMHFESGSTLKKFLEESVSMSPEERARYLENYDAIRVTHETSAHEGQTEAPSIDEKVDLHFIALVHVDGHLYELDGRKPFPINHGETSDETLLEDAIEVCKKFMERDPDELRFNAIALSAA
Outline: as §1

[7] = target: T5, UCHL5 (UniProt Q9Y5K5)
T5 sequence (whole entry): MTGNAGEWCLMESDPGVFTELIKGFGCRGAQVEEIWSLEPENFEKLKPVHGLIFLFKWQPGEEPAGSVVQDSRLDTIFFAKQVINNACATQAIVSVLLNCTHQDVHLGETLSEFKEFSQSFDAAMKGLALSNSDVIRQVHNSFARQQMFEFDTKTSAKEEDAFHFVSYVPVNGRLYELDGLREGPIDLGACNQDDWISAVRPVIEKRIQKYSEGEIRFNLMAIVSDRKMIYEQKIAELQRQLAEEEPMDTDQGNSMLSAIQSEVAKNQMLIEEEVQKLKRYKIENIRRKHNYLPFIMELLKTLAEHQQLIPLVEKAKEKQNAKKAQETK
Outline: as §1

[8] = target: USP10 (UniProt Q14694)
Outline: as §1

[9] = target: T6, USP15 (UniProt Q9Y4E8)
T6 sequence (whole entry): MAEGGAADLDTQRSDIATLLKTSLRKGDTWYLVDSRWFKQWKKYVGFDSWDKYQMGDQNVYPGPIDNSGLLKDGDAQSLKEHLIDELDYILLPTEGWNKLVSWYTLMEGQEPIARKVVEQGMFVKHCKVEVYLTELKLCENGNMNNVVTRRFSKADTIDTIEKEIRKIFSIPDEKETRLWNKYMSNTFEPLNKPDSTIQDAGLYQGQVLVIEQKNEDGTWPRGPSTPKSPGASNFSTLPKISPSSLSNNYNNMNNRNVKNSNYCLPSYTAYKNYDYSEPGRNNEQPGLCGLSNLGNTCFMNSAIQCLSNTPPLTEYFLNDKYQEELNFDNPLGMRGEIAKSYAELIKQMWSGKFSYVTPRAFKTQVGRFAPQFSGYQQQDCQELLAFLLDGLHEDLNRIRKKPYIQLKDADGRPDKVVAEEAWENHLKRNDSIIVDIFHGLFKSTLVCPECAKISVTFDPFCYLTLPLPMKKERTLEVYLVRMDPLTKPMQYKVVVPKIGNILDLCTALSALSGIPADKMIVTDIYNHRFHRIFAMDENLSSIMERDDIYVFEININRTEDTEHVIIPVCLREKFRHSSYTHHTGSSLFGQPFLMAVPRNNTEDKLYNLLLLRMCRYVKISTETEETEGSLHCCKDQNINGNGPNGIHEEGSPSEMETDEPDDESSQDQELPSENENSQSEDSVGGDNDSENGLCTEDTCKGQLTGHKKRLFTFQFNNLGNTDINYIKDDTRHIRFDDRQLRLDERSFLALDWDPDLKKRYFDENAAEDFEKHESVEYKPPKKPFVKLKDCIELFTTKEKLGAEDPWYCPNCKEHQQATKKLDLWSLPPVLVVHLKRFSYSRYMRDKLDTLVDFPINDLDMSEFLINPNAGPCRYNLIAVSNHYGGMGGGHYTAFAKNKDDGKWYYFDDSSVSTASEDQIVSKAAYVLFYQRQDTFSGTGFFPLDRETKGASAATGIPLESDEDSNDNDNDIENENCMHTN
Outline: as §1

[10] = target: USP16 (UniProt Q9Y5T5)
Outline: as §1

Measured: log2 ratio of Biotin-Ahx-Ub-VS probe labelling

UCHL1, sequence (P09936 whole entry, looked up): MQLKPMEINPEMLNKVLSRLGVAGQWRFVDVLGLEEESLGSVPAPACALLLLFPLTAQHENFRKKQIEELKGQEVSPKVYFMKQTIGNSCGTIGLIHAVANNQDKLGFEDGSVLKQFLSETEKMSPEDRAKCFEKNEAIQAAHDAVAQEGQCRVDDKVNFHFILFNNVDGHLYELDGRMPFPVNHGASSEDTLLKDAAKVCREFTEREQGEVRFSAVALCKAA
USP16, sequence (Q9Y5T5 whole entry, looked up): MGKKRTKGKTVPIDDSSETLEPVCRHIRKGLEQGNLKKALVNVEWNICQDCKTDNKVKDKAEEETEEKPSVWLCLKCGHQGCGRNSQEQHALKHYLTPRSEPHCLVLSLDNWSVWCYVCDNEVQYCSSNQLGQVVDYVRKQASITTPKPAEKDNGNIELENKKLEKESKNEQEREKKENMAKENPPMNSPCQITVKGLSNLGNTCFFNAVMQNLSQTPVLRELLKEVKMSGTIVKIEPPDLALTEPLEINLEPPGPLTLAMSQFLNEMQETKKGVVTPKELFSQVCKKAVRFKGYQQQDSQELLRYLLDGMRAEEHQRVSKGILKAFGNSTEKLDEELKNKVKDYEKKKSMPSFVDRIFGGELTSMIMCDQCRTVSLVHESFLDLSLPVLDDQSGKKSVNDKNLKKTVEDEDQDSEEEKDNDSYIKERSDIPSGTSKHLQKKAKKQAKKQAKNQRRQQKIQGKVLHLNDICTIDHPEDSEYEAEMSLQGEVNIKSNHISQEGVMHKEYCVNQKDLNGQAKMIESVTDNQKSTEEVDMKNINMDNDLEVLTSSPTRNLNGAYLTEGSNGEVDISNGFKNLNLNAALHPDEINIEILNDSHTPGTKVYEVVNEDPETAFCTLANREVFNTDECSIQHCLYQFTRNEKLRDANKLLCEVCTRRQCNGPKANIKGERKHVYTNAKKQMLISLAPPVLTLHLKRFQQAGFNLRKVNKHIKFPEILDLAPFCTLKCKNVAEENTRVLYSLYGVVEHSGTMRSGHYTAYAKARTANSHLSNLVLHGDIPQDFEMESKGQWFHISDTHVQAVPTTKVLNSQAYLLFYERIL
USP10, sequence (Q14694 whole entry): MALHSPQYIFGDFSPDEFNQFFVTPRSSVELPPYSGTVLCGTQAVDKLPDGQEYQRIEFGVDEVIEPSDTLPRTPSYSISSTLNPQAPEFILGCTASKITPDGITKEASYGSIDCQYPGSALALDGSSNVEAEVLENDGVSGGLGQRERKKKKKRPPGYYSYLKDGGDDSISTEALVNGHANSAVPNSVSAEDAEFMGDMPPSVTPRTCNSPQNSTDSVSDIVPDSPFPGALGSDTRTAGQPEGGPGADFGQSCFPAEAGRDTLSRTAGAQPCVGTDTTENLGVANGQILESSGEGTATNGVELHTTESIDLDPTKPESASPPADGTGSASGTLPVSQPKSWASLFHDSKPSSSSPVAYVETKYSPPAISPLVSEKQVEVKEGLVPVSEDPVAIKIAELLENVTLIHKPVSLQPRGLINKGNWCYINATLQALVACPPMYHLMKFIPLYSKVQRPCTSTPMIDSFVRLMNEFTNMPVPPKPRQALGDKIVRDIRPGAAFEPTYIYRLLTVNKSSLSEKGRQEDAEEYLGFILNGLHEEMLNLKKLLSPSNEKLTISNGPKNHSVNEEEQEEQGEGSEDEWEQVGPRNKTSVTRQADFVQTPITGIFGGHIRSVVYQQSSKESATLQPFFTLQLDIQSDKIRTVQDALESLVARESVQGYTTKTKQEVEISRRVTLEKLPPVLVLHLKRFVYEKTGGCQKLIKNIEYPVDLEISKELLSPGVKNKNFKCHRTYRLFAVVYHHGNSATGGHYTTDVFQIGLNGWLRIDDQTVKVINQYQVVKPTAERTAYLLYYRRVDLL

Cc1nc(CNC(=O)CCl)c2ccccn12.Cl
active: [5] -1.12
inactive: [1] -0.000255 | [2] -0.458 | [3] -0.14 | [4] -0.132 | [6] -0.319 | [7] -0.224 | [8] -0.121 | [9] -0.398 | [10] -0.0983
